Assay results published in PubChem BioAssay (NCATS).
Results filed as inconclusive are left out. Activity calls are given as the source filed them. Calls come from the whole dose curve; as a rule, active = well fitted curve in the direction sought with a large enough effect; inconclusive = small, poorly fitted or top-dose-only effect, or another doubt; inactive = no such curve, though single readings can be large; an effect the other way counts as inactive or inconclusive.

Key:
[1] = Quantitative High-Throughput drug screen in 47 multiple myeloma cell lines against the NCATS MIPE library collection: AMO1_DSMZ cell viability assay (AID 1918927; note: nearly all actives have a fitted effect of over 30% in size; note: potency is the fitted concentration of half-maximal effect)
Outline: (§1)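 Inhibition of cell viability is measured here. Each line was plated at 500 cells per well, treated with MIPE 4.0 drugs, kept 48 hours at 37C, then assayed for ATP content by CellTiter-Glo luminescence.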

[2] = Quantitative High-Throughput drug screen in 47 multiple myeloma cell lines against the NCATS MIPE library collection: KMM1_JCRB cell viability assay (AID 1918960); note: nearly all actives have a fitted effect of over 30% in size; note: potency is the fitted concentration of half-maximal effect
Outline: (§2)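 Each line was plated at 500 cells/well and treated 48 h with library drugs. Viability came from CellTiter-Glo luminescence relative to DMSO and cell-free medium controls.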

[3] = Quantitative High-Throughput drug screen in 47 multiple myeloma cell lines against the NCATS MIPE library collection: INA6_PLB cell viability assay (AID 1918965; note: nearly all actives have a fitted effect of over 55% in size; note: potency is the fitted concentration of half-maximal effect)
Outline: (§3)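 Relative luminescence from CellTiter-Glo served as the viability signal, referenced to DMSO-treated (100%) and cell-free medium (0%) controls. Treatment lasted 48 hours at 37C with 500 cells per well.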

[4] = Quantitative High-Throughput drug screen in 47 multiple myeloma cell lines against the NCATS MIPE library collection: ARP1_JJKsccF8 cell viability assay (AID 1918928; note: nearly all actives have a fitted effect of over 40% in size; note: potency is the fitted concentration of half-maximal effect)
Outline: as §2

[5] = Quantitative High-Throughput drug screen in 47 multiple myeloma cell lines against the NCATS MIPE library collection: ARD_JJKsccE7 cell viability assay (AID 1918929; note: potency is the fitted concentration of half-maximal effect)
Outline: as §1

[6] = Quantitative High-Throughput drug screen in 47 multiple myeloma cell lines against the NCATS MIPE library collection: Karpas620_DSMZ cell viability assay (AID 1918959); note: nearly all actives have a fitted effect of over 30% in size; note: potency is the fitted concentration of half-maximal effect
Outline: as §3

[7] = Quantitative High-Throughput drug screen in 47 multiple myeloma cell lines against the NCATS MIPE library collection: JIM3_ECACC cell viability assay (AID 1918963; note: nearly all actives have a fitted effect of over 35% in size; note: potency is the fitted concentration of half-maximal effect)
Outline: as §3

[8] = Quantitative High-Throughput drug screen in 47 multiple myeloma cell lines against the NCATS MIPE library collection: Karpas25_ECACC cell viability assay (AID 1918968; note: nearly all actives have a fitted effect of over 35% in size; note: potency is the fitted concentration of half-maximal effect)
Outline: as §1

[9] = Quantitative High-Throughput drug screen in 47 multiple myeloma cell lines against the NCATS MIPE library collection: KMS26_JCRB cell viability assay (AID 1918975); note: nearly all actives have a fitted effect of over 45% in size; note: potency is the fitted concentration of half-maximal effect
Outline: (§4)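 We plated 500 myeloma cells per well, pinned in MIPE 4.0 compounds, and incubated for 48 hours at 37C. ATP was then quantified with CellTiter-Glo, with DMSO and media-only wells defining 100% and 0%.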

[10] = Quantitative High-Throughput drug screen in 47 multiple myeloma cell lines against the NCATS MIPE library collection: Karpas417_ECACC cell viability assay (AID 1918961); conditions: Karpas417 myeloma viability, CellTiter-Glo ATP luminescence, 48 h; viability (% of DMSO): at 45.8 µM (top of the series); note: potency is the fitted concentration of half-maximal effect
Outline: as §3

[11] = Quantitative High-Throughput drug screen in 47 multiple myeloma cell lines against the NCATS MIPE library collection: KHM11_PLB cell viability assay (AID 1918962); note: nearly all actives have a fitted effect of over 35% in size; note: potency is the fitted concentration of half-maximal effect
Outline: as §3

[12] = Quantitative High-Throughput drug screen in 47 multiple myeloma cell lines against the NCATS MIPE library collection: KMS27_JCRB cell viability assay (AID 1918970); note: nearly all actives have a fitted effect of over 30% in size; note: potency is the fitted concentration of half-maximal effect
Outline: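 ATP-based viability (CellTiter-Glo luminescence) is measured in cells treated 48 h with approved and investigational drugs at 37 °C. Controls are DMSO-only wells for full viability and media-only wells for none.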

[13] = Quantitative High-Throughput drug screen in 47 multiple myeloma cell lines against the NCATS MIPE library collection: JIM1_ECACC cell viability assay (AID 1918964; note: potency is the fitted concentration of half-maximal effect)
Outline: as §1

[14] = Quantitative High-Throughput drug screen in 47 multiple myeloma cell lines against the NCATS MIPE library collection: KMS12PE_JCRB cell viability assay (AID 1918972); note: nearly all actives have a fitted effect of over 30% in size; note: potency is the fitted concentration of half-maximal effect
Outline: as §3

[15] = Quantitative High-Throughput drug screen in 47 multiple myeloma cell lines against the NCATS MIPE library collection: H1112_PLB cell viability assay (AID 1918967; note: nearly all actives have a fitted effect of over 30% in size; note: potency is the fitted concentration of half-maximal effect)
Outline: as §1

[16] = Quantitative High-Throughput drug screen in 47 multiple myeloma cell lines against the NCATS MIPE library collection: KMS12BM_JCRB cell viability assay (AID 1918971); note: nearly all actives have a fitted effect of over 35% in size; note: potency is the fitted concentration of half-maximal effect
Outline: as §4

[17] = Quantitative High-Throughput drug screen in 47 multiple myeloma cell lines against the NCATS MIPE library collection: EJM_DSMZ cell viability assay (AID 1918926; note: nearly all actives have a fitted effect of over 30% in size)
Outline: as §1

[18] = Quantitative High-Throughput drug screen in 47 multiple myeloma cell lines against the NCATS MIPE library collection: JJN3_DSMZ cell viability assay (AID 1918966; note: nearly all actives have a fitted effect of over 50% in size)
Outline: as §1

[19] = Quantitative High-Throughput drug screen in 47 multiple myeloma cell lines against the NCATS MIPE library collection: KMS20_JCRB cell viability assay (AID 1918973); note: nearly all actives have a fitted effect of over 45% in size
Outline: as §1

[20] = Quantitative High-Throughput drug screen in 47 multiple myeloma cell lines against the NCATS MIPE library collection: KMS21BM_JCRB cell viability assay (AID 1918974); conditions: ATP luminescence, 48 h; viability: at 45.8 µM (top of the series); note: potency is the fitted concentration of half-maximal effect
Outline: as §1

Measured: Potency

CC(=O)[C@H]1CC[C@H]2[C@@H]3CCC4=CC(=O)CC[C@]4(C)[C@H]3CC[C@]12C
inactive: [1] | [2]
active: [3] 16.6 µM

Nc1nc(N)c2nc(CNc3ccc(C(=O)NC(CCC(=O)O)C(=O)O)cc3)cnc2n1 (stereo unspecified)
active: [1] 0.0235 µM | [4] 0.0372 µM | [5] 0.0118 µM | [7] 0.0418 µM | [9] 0.0264 µM
inactive: [6] | [8]

CNS(=O)(=O)CCc1ccc2[nH]cc(C3CCN(C)CC3)c2c1
active: [1] 2.35 µM | [5] 10.5 µM | [2] 18.7 µM | [10] 16.6 µM | [11] 1.18 µM | [7] 2.35 µM | [3] 2.09 µM | [8] 0.935 µM | [9] 2.96 µM
inactive: [6]

CC(C)(Sc1cc(C(C)(C)C)c(O)c(C(C)(C)C)c1)Sc1cc(C(C)(C)C)c(O)c(C(C)(C)C)c1
inactive: [1] | [4] | [6] | [10] | [12] | [9]
active: [3] 4.69 µM

COC(=O)Nc1nc2ccc(S(=O)c3ccccc3)cc2[nH]1 (stereo unspecified)
inactive: [6] | [2] | [9]
active: [4] 16.6 µM | [7] 20.9 µM | [3] 18.7 µM | [8] 16.6 µM

CCC(C)(C)c1ccc(CC(C)CN2C[C@@H](C)O[C@@H](C)C2)cc1 (stereo partly specified)
inactive: [5] | [6] | [2] | [10] | [13] | [14]

NNC(=O)c1ccncc1
not listed: [10] | [17] | [18] | [19] | [20]
inactive: all other assays above

CCCN[C@H]1CCc2nc(N)sc2C1
inactive: [17] | [7] | [13] | [3] | [18] | [15] | [19]
active: [8] 2.09 µM

COc1ccc2cc3[n+](cc2c1OC)CCc1cc2c(cc1-3)OCO2
active: [4] 6.62 µM | [5] 5.9 µM | [6] 14.8 µM | [2] 10.5 µM | [10] 9.35 µM | [11] 8.33 µM | [13] 16.6 µM | [3] 6.62 µM | [15] 14.8 µM | [8] 2.64 µM | [12] 16.6 µM | [16] 6.62 µM | [14] 16.6 µM | [20] 2.64 µM | [9] 5.9 µM

CC(=O)[C@H]1CC[C@H]2[C@@H]3CC=C4C[C@@H](O)CC[C@]4(C)[C@H]3CC[C@]12C
inactive: [1] | [5] | [6] | [2] | [11] | [7] | [15] | [8] | [14]

O=c1oc2c(O)c(O)cc3c(=O)oc4c(O)c(O)cc1c4c23
inactive: [5] | [6] | [7] | [3] | [15] | [8] | [12] | [14]

NC(=O)N1c2ccccc2CC(=O)c2ccccc21
not listed: [3] | [10] | [11] | [16] | [17] | [18] | [19] | [20]
inactive: all other assays above

CCN[C@H]1C[C@H](C)S(=O)(=O)c2sc(S(N)(=O)=O)cc21
not listed: [10] | [11] | [17] | [18] | [19] | [20]
inactive: all other assays above
